Data on 90 compounds can be found in ChEMBL document CHEMBL1157539, “Thousands of chemical starting points for antimalarial lead identification” (Nature, 2010).

Over roughly 13,000 compounds, “IFI” has its median near 4; the highest 2% begin near 17. Only a selection was taken, and the highest values are over-represented in it overall.

This test is described as follows: GSK_TCMDC: Inhibition Frequency Index (IFI). The number of non-kinase HTS assays where a compound showed > 50 % inhibition, expressed as a percentage of the number of such assays in which the compound was tested. The format is functional.
`Cc1cc(NCCc2ccccc2)nc(NC(=N)Nc2cccc(F)c2)n1` gave an IFI of 6.77%. For `CN(N=Cc1ccccc1)C(=N)NCCCC#Cc1cccc(CN2CCCC2)c1`, the IFI amounted to 4.23%. For `Cc1cc(N[C@@H](Cc2ccccc2)C(=O)NC2CCCC2)nc(NCc2ccccc2C)n1` the value was 4.88%; for `Cc1cc(N[C@@H](Cc2ccccc2)C(=O)NC2CCCC2)nc(Nc2ccccc2)n1`, 7.32%. On to `COC(=O)c1ccc(CCC(C)NCC(O)c2cccc(Cl)c2)cc1` (stereo not given), for which the IFI is 2.88%. As for `O=S(=O)(Nc1cccc(CCN2CCCCC2CCN2CCCC2)c1)c1ccc(-c2ccccc2)cc1` (stereo not given), the IFI came to 14.5%.

In the case of `CNCc1cccc2nc(-c3ccc(Cc4cc(Cl)ccc4OCC(C)C)o3)[nH]c12`, the IFI came out at 16.7%. As for `CC(=O)Nc1nc(C(=O)Nc2ccc(-c3cccc(-c4nc5cc(C(F)(F)F)ccc5[nH]4)c3)cc2)cs1`, the IFI is 6.03%. In the case of `Cc1ccc2[nH]c3c(NCCN(C)C)ncnc3c2c1`, the IFI is 0%.

Compound `COC(=O)c1cccc(CNCc2ccc(-c3ccc(-c4nc5cc(C(F)(F)F)ccc5[nH]4)s3)cc2)c1` yielded an IFI of 11.5%. Next, `O=S(=O)(c1ccccc1)n1ccc2cc(Nc3ncnc4cc(C#C[C@H]5CCCN5)sc34)ccc21`: 8.57%; `CCC[C@@H]([C@@H](CC1CCCCC1)C(=O)N[C@H](C(=O)Nc1nccc(N)n1)C(C)(C)C)N(O)C=O`: 2.86%. Next, `CC(C)[C@H](NC(=O)c1c(F)cccc1F)C(=O)Nc1ccc(Cc2nc3ccccc3s2)cc1`: 1.96%.

Compound `O=C(/C=C/c1ccc(Cl)c(Cl)c1)NCCCCCN1CCCC(CNC(=O)Nc2ccc(C(F)(F)F)cc2)C1` (stereo not given) registered an IFI of 17.7%. Next, `C[C@H](Cc1ccc(Oc2ccc(C[C@@H](C)NC[C@H](O)c3cccc(Cl)c3)cc2)cc1)NC[C@H](O)c1cccc(Cl)c1`: 20.8%; `COc1ccc(NC(=O)CCNc2cc(C)nc(NCCc3ccc(F)cc3)n2)cc1`: 4.88%. `Oc1c(CN2CCCC(C(F)(F)F)C2)cc(Cl)c2ccccc12` (stereo not given) registered an IFI of 6.38%. The compound `Clc1ccc(OCc2ccccc2)c(Cc2ccc(-c3nc4cnccc4[nH]3)o2)c1` returned an IFI of 12.2%. Turning to `NS(=O)(=O)c1cccc(Nc2nc(N[C@@H]3CCNC3)nc3cc[nH]c(=O)c23)c1`, the IFI was determined as 18.2%. Next, `CC(C)(C)c1ccc(C(=O)Nc2ccc3nc4c(c(N)c3c2)CCCC4)cc1`: 4.9%; `Cc1cccc2nc(-c3cccc(-c4ccc(NC(=O)Nc5cccc(C#N)c5)cc4)c3)[nH]c12`: 5%.

Turning to `Clc1ccc(Cl)c2[nH]c(CNCCCNc3nc4ccccc4[nH]3)cc12`, the IFI was found to be 4.38%. For `CC(C)COc1ccc(Cl)cc1Cc1nc(-c2nc3ccc(CN4CCCC4)cc3[nH]2)co1` the value was 16.1%. As to `O=C(Nc1ccc(Br)cc1)c1cc(Br)ccc1NS(=O)(=O)c1ccc(C(F)(F)F)cc1`, the IFI worked out at 25%. As to `CCC(=O)NC(c1ccco1)c1cc(Cl)c2cccnc2c1O` (stereo not given), the IFI was found to be 4.35%. For `CC(C)COc1ccc(Cl)cc1Cc1nc(-c2nc3ccc(CN4CCCCC4)cc3[nH]2)co1` the value was 18.3%. Next, `O=C(/C=C/c1ccc(Cl)c(Cl)c1)NCCCCCCN1CCN(C(=O)Nc2ccc(C(F)(F)F)cc2)CC1`: 7.03%; `Nc1ccc2[nH]cc(C3CCN(CCC4CCN(C(=O)/C=C/c5ccc(Cl)c(Cl)c5)CC4)CC3)c2n1`: 8.76%.

As to `Cc1cc(N[C@@H](Cc2ccccc2)C(=O)NCCc2ccccc2)nc(NCC2CCCCC2)n1`, the IFI amounted to 11.4%. Regarding `O=C(/C=C/c1ccc(Cl)c(Cl)c1)NCCCCCCN1CCCN(C(=O)Nc2cccc(C(F)(F)F)c2)CC1`, the IFI turned out to be 8.26%.

Take `Nc1nccc2ccc(-c3cccc(OCc4ccccc4)c3)cc12`: the IFI was 19.8%. For `Cc1ccc(Nc2nccc(NCC(O)c3cccc(C)c3)n2)cc1` (stereo not given) the value was 18.4%; for `Cc1ccc2c(c1)c(C1CCN(C(=O)c3ccc([N+](=O)[O-])o3)CC1)cn2C`, 4.35%.

Turning to `CC(C)COc1ccc(Cl)cc1Cc1ccc(-c2nc3cc(F)c(F)cc3[nH]2)o1`, the IFI turned out to be 13.7%. In turn, `COc1ccc(N2CCN(CCCCNC(=O)c3ccc(NC(=O)c4cc(C(F)(F)F)cc(C(F)(F)F)c4)cc3)CC2)cc1OC` displayed an IFI of 3.51%. For the compound `NC1CCCN(Cc2cccc(-c3ccc(-c4nc5cc(C(F)(F)F)ccc5[nH]4)cc3)c2)C1` (stereo not given), the IFI was 5.63%.

On to `Nc1ccc(-c2nc3cc(C4=N[C@H]5CCCC[C@H]5N4)ccc3o2)cc1[N+](=O)[O-]`, for which the IFI amounted to 1.41%. Next, `CCN(CC)CCCC(C)N/C(=N\c1ccccc1Br)Nc1ccc(C#N)cc1O` (stereo not given): 0%; `O=C(/C=C/c1ccc(Cl)c(Cl)c1)NCCCCCN1CCCN(C(=O)Nc2cccc(C(F)(F)F)c2)CC1`: 8.61%.

`O=C(Nc1ccc([N+](=O)[O-])cc1O)Nc1ccccc1Oc1ccccc1`: the IFI was found to be 17%.

`COc1ccc2nccc([C@@H](O)CN3CCC(NCc4ccc5nc[nH]c(=O)c5c4)CC3)c2c1`: the IFI worked out at 0%. For `COc1ccccc1C1CCN(C2CCC(NC(=O)/C=C/c3ccc(OC(F)(F)F)cc3)CC2)CC1` (stereo not given) the value was 11.7%. For `CC(C)Oc1cc(-c2ccc(S(C)(=O)=O)cc2)nc(N(Cc2cccc(F)c2F)Cc2cccc(F)c2F)n1` the value was 0%. Compound `O=C(NC1CCN(Cc2ccc3c(c2)OCCO3)CC1)c1ccc(-c2cccc(Cl)c2)s1` had an IFI of 15.2%. The compound `O=C(NC1CCN(CCCc2ccccc2)CC1)c1ccc(-c2cccc(C(F)(F)F)c2)s1` displayed an IFI of 17.2%. Next, `COc1ccc2nc(C)cc(N/N=C/c3cccc([N+](=O)[O-])c3)c2c1`: 1.42%; `CN(c1ccccc1)c1ccnc(NC(=N)Nc2ccc(Cl)cc2)n1`: 18.4%; `O=[N+]([O-])c1ccc2nccnc2c1`: 1.44%. For `COc1cc2s/c(=N\C(=O)c3cccc([N+](=O)[O-])c3)n(C)c2cc1OC` the value was 1.72%; for `CC(C)c1ccc(CN2CCC(CNC(=O)c3cc(-c4cccc(F)c4)cs3)C2)cc1` (stereo not given), 14.3%; for `O=[N+]([O-])c1ccc(C=NNc2nc3ccccc3[nH]2)cc1`, 0%. In turn, `CC(CN(C)C)C(=O)Nc1cccc(-c2ccc(-c3nc4cc(C(F)(F)F)ccc4[nH]3)cc2)c1` (stereo not given) registered an IFI of 6.31%. For `Cc1cc(N)nc2ccc(-c3ccc(CN)cc3)cc12` the value was 4.83%; for `O=C(Nc1cccc(CN2CCCN(CCc3ccccc3)CC2)c1)c1ccc(Cl)c(Cl)c1`, 3.36%. Next, `CC(c1cccc(Nc2nccc(-c3c(-c4cccc(NC(=O)c5c(F)cccc5F)c4)nn4ccccc34)n2)c1)S(C)(=O)=O` (stereo not given): 6.31%; `CC(C)N1CCC(N(Cc2ccc(-c3ccc(C(F)(F)F)cc3)cc2)C(=O)Cn2c(CCc3cccc(F)c3F)nc(=O)c3cccnc32)CC1`: 16.1%; `CCCC(C(=O)OCCNC)(c1ccccc1)c1ccccc1`: 3.6%. Consider `CCOc1ccc(C(Cc2ccccc2)NC(=O)c2cccnc2)cc1OCC` (stereo not given), for which the IFI is 0.83%. On to `CC(C)Cc1cn(-c2nc(C(=N)N)cs2)c2cc(Cl)ccc12`, for which the IFI is 23.9%. For `Fc1ccc2[nH]c3c(NCCN4CCCCC4)ncnc3c2c1` the value was 1.4%; for `COc1ccc(CCN(C)CCCCc2ccc(NC(=O)c3cccc4c(=O)c5cc(F)ccc5sc34)cc2)cc1OC`, 10%; for `Fc1ccc2[nH]c3c(NCCCN4CCOCC4)ncnc3c2c1`, 0%. For `Nc1nccc2ccc(-c3ccc(Oc4ccccc4)cc3)cc12` the value was 20.7%; for `CCCCc1ccc(S(=O)(=O)Nc2ccc3c(c2)CCN(Cc2c[nH]c4cnccc24)CC3)cc1`, 19.4%. For `Cc1ccc(C)c(S(=O)(=O)Nc2ccc(Br)cc2C(=O)Nc2cccc(C(F)(F)F)c2)c1`, the IFI amounted to 21.1%. Next, `CC(=NNC(=N)N)c1ccc2c(c1)Cc1ccccc1-2`: 7.19%; `CC(C)c1cn2c3c(cc(C(=O)N[C@@H](Cc4ccccc4)[C@H](O)CNC4CCCCC4)cc13)N(C)S(=O)(=O)CC2`: 2.94%.

Turning to `NCC(NC(=O)c1ccc(-c2c[nH]c3ncccc23)s1)c1ccccc1` (stereo not given), the IFI was 16.1%. For `O=C(Nc1ccc(C(F)(F)F)cc1)N[C@H]1CCN(CCCCCNC(=O)C2CC2c2ccc(Cl)c(Cl)c2)C1` (stereo not given in full) the value was 16.8%. For `CCN(CC)CCN(Cc1ccc(-c2ccc(C(F)(F)F)cc2)cc1)C(=O)Cn1c(CCc2c(F)cccc2F)nc(=O)c2ccccc21` the value was 11.7%; for `COc1cccc(-c2csc(C(=O)NCC3CCN(Cc4ccc(C(C)C)cc4)C3)c2)c1` (stereo not given), 8%; for `O=C(NC1CCN(Cc2ccc3c(c2)OCCO3)CC1)c1ccc(-c2cccc(C(F)(F)F)c2)s1`, 22%. Take `Cc1cc(NCCC(=O)NCCOc2ccccc2)nc(NCCOc2ccccc2)n1`: the IFI is 4.88%. Compound `CC1(C)NC(N)=NC(=N)N1OCCSCc1cc(Cl)sc1Cl` registered an IFI of 4.93%. `Cc1cccc(CNc2nc(C)cc(N[C@@H](Cc3ccccc3)C(=O)NC3CCCC3)n2)c1`: the IFI turned out to be 27.3%. Next, `OC(CNc1ccnc(Nc2ccccc2)n1)c1cccc(C(F)(F)F)c1` (stereo not given): 12.2%.

Take `CC(=O)c1ccc(NC(=O)Nc2ccc3nccc(N4CCN(C)CC4)c3c2)cc1`: the IFI is 0%. `C=CCn1c(Sc2ccc(C#N)c([N+](=O)[O-])c2)nnc1-c1ccc(Cl)cc1` gave an IFI of 4.23%. Next, `O=C(Nc1cccc(C(F)(F)F)c1)c1ccc(S(=O)(=O)NCC2CCCN(CC3CCCCC3)C2)cc1` (stereo not given): 5.1%; `O=C(NC1CCN(Cc2ccsc2)CC1)c1ccc(-c2cccc(C(F)(F)F)c2)s1`: 16.7%; `O=C(Cc1ccccc1)NC(c1ccco1)c1cc(Cl)c2cccnc2c1O` (stereo not given): 8%.

Compound `Cc1cc(=NN=CC=Cc2ccccc2)c2cc(F)ccc2[nH]1` registered an IFI of 0.75%. Consider `Cc1nnc2sc(-c3cccc(NC(=O)c4ccc(N5CCCCC5)c([N+](=O)[O-])c4)c3)nn12`, for which the IFI is 1.47%. Next, `C=C[C@]1(C)C[C@@H](OC(=O)CNC[C@@H](O)CN2C[C@H](c3ccnc4ccc(OC)nc34)OC2=O)[C@@]2(C)[C@@H]3C(=O)CC[C@@]3(CC[C@@H]2C)[C@@H](C)[C@@H]1O`: 1.56%. Next, `CCCCC(NCC)c1ccc(OCCOc2ccc(C(CCCC)NCC)cc2)cc1` (stereo not given): 8.82%; `O=C(Nc1cccc(-c2cccc(-c3nc4cc(C(F)(F)F)ccc4[nH]3)c2)c1)c1cccnc1`: 4.59%. Next, `Cc1[nH]c(C)c(-c2ccc(OCc3cccc(C(F)(F)F)c3)nc2)c(=O)c1Br`: 13.8%; `Cc1ccc(Nc2nccc(NCC(O)c3cccc(F)c3)n2)cc1` (stereo not given): 9.71%. On to `c1ccc2c(c1)cc(CNCCCN1CCN(CCCNCc3cc4ccccc4c4ccccc34)CC1)c1ccccc12`, for which the IFI worked out at 19.4%. In turn, `Cc1cc2nc(N/C(N)=N/C(=O)NC3CCCCC3)nc(C)c2cc1C` showed an IFI of 9.38%.
